Shown is part of a subset that was picked to be rich in the strongest signals.
Columns and labels:
Experiment in all cases: glycan array binding signal (z-score within array); higher = stronger binding
Conditions in all cases: glycan notation: IUPAC condensed, linker removed
[1] = molecular target: Gal(b1-4)GlcNAc(b1-3)Gal(b1-4)GlcNAc(b1-2)[Gal(b1-4)GlcNAc(b1-3)Gal(b1-4)GlcNAc(b1-6)]Man(a1-6)[Gal(b1-4)GlcNAc(b1-3)Gal(b1-4)GlcNAc(b1-2)Man(a1-3)]Man(b1-4)GlcNAc(b1-4)[Fuc(a1-6)]GlcNAc
How it was run: (§1)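 Glycan array data were curated from 3228 arrays in the Consortium for Functional Glycomics database and kept only where the protein sequence was available. Glycan names were converted to IUPAC-condensed notation, and columns mapping to the same glycan were averaged. The binding signal is a within-array Z-score, averaged across arrays of the same protein sequence at different concentrations or buffers and across linkers. Negative Z-scores can be read as non-binding.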

Gal3S6S(b1-4)GlcNAc6S = molecular target: Gal3S6S(b1-4)GlcNAc6S
How it was run: as §1

Gal6S(b1-3)GlcNAc = molecular target: Gal6S(b1-3)GlcNAc
How it was run: as §1

[2] = molecular target: GalNAc(a1-3)GalNAc(b1-3)Gal(a1-4)Gal(b1-4)Glc
How it was run: as §1

GalNAc(b1-3)GlcNAc = molecular target: GalNAc(b1-3)GlcNAc
How it was run: as §1

GalNAc(b1-4)GlcNAc = molecular target: GalNAc(b1-4)GlcNAc
How it was run: as §1

[3] = molecular target: GalNAc(b1-4)GlcNAc(b1-2)Man
How it was run: as §1

[4] = molecular target: GalNAc(b1-4)GlcNAc(b1-3)GalNAc(b1-4)GlcNAc
How it was run: as §1

GalNAc(b1-4)GlcNAc6S = molecular target: GalNAc(b1-4)GlcNAc6S
How it was run: as §1

GalNAc6S(b1-4)GlcNAc = molecular target: GalNAc6S(b1-4)GlcNAc
How it was run: as §1

[5] = molecular target: GlcNAc(b1-2)Man(a1-3)[GlcNAc(b1-4)][GlcNAc(b1-2)Man(a1-6)]Man(b1-4)GlcNAc(b1-4)[Fuc(a1-6)]GlcNAc
How it was run: as §1

[6] = molecular target: GlcNAc(b1-3)Gal(b1-4)GlcNAc(b1-3)Gal(b1-4)GlcNAc(b1-3)Gal(b1-4)GlcNAc(b1-2)Man(a1-3)[GlcNAc(b1-3)Gal(b1-4)GlcNAc(b1-3)Gal(b1-4)GlcNAc(b1-3)Gal(b1-4)GlcNAc(b1-2)Man(a1-6)]Man(b1-4)GlcNAc(b1-4)[Fuc(a1-6)]GlcNAc
How it was run: as §1

[7] = molecular target: GlcNAc(b1-3)Gal(b1-4)GlcNAc(b1-3)Gal(b1-4)GlcNAc(b1-3)GalNAc
How it was run: as §1

GlcNAc(b1-3)GalNAc = molecular target: GlcNAc(b1-3)GalNAc
How it was run: as §1

GlcNAc(b1-4)GlcNAc = molecular target: GlcNAc(b1-4)GlcNAc
How it was run: as §1

[8] = molecular target: GlcNAc6S(b1-3)Gal(b1-4)GlcNAc
How it was run: as §1

Kdn(a2-3)Gal(b1-4)Glc = molecular target: Kdn(a2-3)Gal(b1-4)Glc
How it was run: as §1

Kdn(a2-6)Gal(b1-4)GlcNAc = molecular target: Kdn(a2-6)Gal(b1-4)GlcNAc
How it was run: as §1

[9] = molecular target: Man(a1-2)Man(a1-6)[Man(a1-3)]Man(a1-6)[Man(a1-2)Man(a1-2)Man(a1-3)]Man
How it was run: as §1

Man(a1-6)Man = molecular target: Man(a1-6)Man
How it was run: as §1

[10] = molecular target: Neu5Ac(a2-3)Gal(b1-3)GalNAc6S
How it was run: as §1

[11] = molecular target: Neu5Ac(a2-3)Gal(b1-4)GlcNAc(b1-2)Man(a1-3)[GlcNAc(b1-4)][Neu5Ac(a2-3)Gal(b1-4)GlcNAc(b1-2)Man(a1-6)]Man(b1-4)GlcNAc(b1-4)GlcNAc
How it was run: as §1

[12] = molecular target: Neu5Ac(a2-6)Gal(b1-4)GlcNAc(b1-2)[Neu5Ac(a2-6)Gal(b1-4)GlcNAc(b1-6)]Man(a1-6)[Neu5Ac(a2-6)Gal(b1-4)GlcNAc(b1-2)Man(a1-3)][GlcNAc(b1-4)]Man(b1-4)GlcNAc(b1-4)GlcNAc
How it was run: as §1

[13] = molecular target: Neu5Ac(a2-6)Gal(b1-4)GlcNAc(b1-3)Gal(b1-4)GlcNAc(b1-3)Gal(b1-4)GlcNAc(b1-2)Man(a1-3)[Neu5Ac(a2-6)Gal(b1-4)GlcNAc(b1-3)Gal(b1-4)GlcNAc(b1-3)Gal(b1-4)GlcNAc(b1-2)Man(a1-6)]GalNAc
How it was run: as §1

[14] = molecular target: Neu5Ac(a2-6)Gal(b1-4)GlcNAc(b1-3)[Neu5Ac(a2-6)Gal(b1-4)GlcNAc(b1-6)]GalNAc
How it was run: as §1

[15] = molecular target: Neu5Ac(b2-6)Gal(b1-4)GlcNAc
How it was run: as §1

B1: rCNL (Clitocybe nebularis), B2ZRS9 (protein)
chain: SITPGTYNITNVAYTNRLIDLTGSNPAENTLIIGHHLNKTPSGYGNQQWTLVQLPHTTIYTMQAVNPQSYVRVRDDNLVDGAALVGSQQPTPVSIESAGNSGQFRIKIPNLGLALTLPSDANSTPIVLGEVDETSTNQLWAFESVSAV
[1]
  glycan array binding signal (z-score): -0.147
Gal3S6S(b1-4)GlcNAc6S
  glycan array binding signal (z-score): -0.283
Gal6S(b1-3)GlcNAc
  glycan array binding signal (z-score): -0.224
[2]
  glycan array binding signal (z-score): -0.001
GalNAc(b1-3)GlcNAc
  glycan array binding signal (z-score): 4.24
GalNAc(b1-4)GlcNAc
  glycan array binding signal (z-score): 6.23
[3]
  glycan array binding signal (z-score): 6.09
[4]
  glycan array binding signal (z-score): 7.74
GalNAc(b1-4)GlcNAc6S
  glycan array binding signal (z-score): 4.96
GalNAc6S(b1-4)GlcNAc
  glycan array binding signal (z-score): 7.28
[5]
  glycan array binding signal (z-score): -0.228
[6]
  glycan array binding signal (z-score): -0.217
[7]
  glycan array binding signal (z-score): -0.218
GlcNAc(b1-3)GalNAc
  glycan array binding signal (z-score): -0.286
GlcNAc(b1-4)GlcNAc
  glycan array binding signal (z-score): -0.304
[8]
  glycan array binding signal (z-score): -0.273
Kdn(a2-3)Gal(b1-4)Glc
  glycan array binding signal (z-score): -0.301
Kdn(a2-6)Gal(b1-4)GlcNAc
  glycan array binding signal (z-score): -0.285
[9]
  glycan array binding signal (z-score): -0.296
Man(a1-6)Man
  glycan array binding signal (z-score): -0.294
[10]
  glycan array binding signal (z-score): -0.232
[11]
  glycan array binding signal (z-score): -0.226
[12]
  glycan array binding signal (z-score): -0.222
[13]
  glycan array binding signal (z-score): -0.13
[14]
  glycan array binding signal (z-score): -0.221
[15]
  glycan array binding signal (z-score): -0.31

Source: the supplement of paper PMC8728848
